This is an account of results in PubChem BioAssay (NCATS).

Records with an inconclusive call do not appear. Entries that show only a call come without a potency. The source made the active and inactive calls. Calls follow the shape of the dose curve; as a rule, active = well fitted curve in the direction sought with a large enough effect; inconclusive = small, poorly fitted or top-dose-only effect, or another doubt; inactive = no such curve, though single readings can be large; an effect the other way counts as inactive or inconclusive.

The target of experiment [1] is Aldehyde dehydrogenase, mitochondrial (Homo sapiens) (UniProt P05091). The experiment is described as follows: qHTS for Inhibitors of the Aldehyde Dehydrogenase Family (ALDH2) Primary screen (AID 2061308). Also: nearly all actives have a fitted effect of over 55% in size.
The target of experiment [2] is Retinaldehyde dehydrogenase 3 (Homo sapiens) (UniProt P47895). The experiment is described as follows: qHTS for Inhibitors of the Aldehyde Dehydrogenase Family (ALDH1A3) Primary screen (AID 2061315). A general note: qHTS replaces the single test concentration by a dilution series.

In the case of `N#Cc1nc(Nc2ccc(C(F)(F)F)cc2)nc(NC2CCCC2)n1`, the Potency entry in experiment [1] and in experiment [2] was “inactive” throughout.
For `O=C(Cc1ccccc1)Nc1ccc(S(=O)(=O)Nc2nccs2)cc1`, the Potency result in experiment [1] and in experiment [2] was “inactive” in each case.
On to `CCOC(=O)C1CCN(C(=O)C(C)(C)NC(=O)Nc2ccc3c(c2)CCC3)CC1`, for which the Potency entry in experiment [1] and in experiment [2] was “inactive” throughout.
For `COc1ccc(C2c3c(ncn(CCN4CCOCC4)c3=N)Oc3ccc4ccccc4c32)cc1` (stereo not given), the Potency result in experiment [1] and in experiment [2] was “inactive” each time.
Regarding `O=C(O)c1ccc(-c2noc(-c3cccc(C(F)(F)F)c3)n2)cc1`, the Potency result in experiment [1] and in experiment [2] was “inactive” in each case.
For `CC(=O)O[C@@H]1C(=O)O[C@@H]2[C@H]1OC(=O)[C@@H]2OC(C)=O`, the Potency result in experiment [1] and in experiment [2] was “inactive” in each case.
In the case of `Cc1ccnc(NC(=S)N[C@H]2CCN(c3cccc(C(F)(F)F)c3)C2)c1`, the Potency entry in experiment [1] and in experiment [2] was “inactive” throughout.
`Cc1cc(C)nc(NC(=S)N2CCN(c3cc(C(F)(F)F)nc(C)n3)CC2)c1`: the Potency entry in experiment [1] and in experiment [2] was “inactive” in each case.
For the molecule `O=[S+]([O-])(Nc1ccc(N2CCNCC2)cc1)c1ccc(NCc2ccc(Br)cc2O)cc1`, the Potency entry in experiment [1] and in experiment [2] was “inactive” in each case.
For the molecule `O=S(=O)(NCCCCCNS(=O)(=O)c1c(F)cccc1F)c1ccc2c(c1)OCCO2`, the Potency result in experiment [1] and in experiment [2] was “inactive” in each case.
With `Cc1ccnc(NC(=S)N2CCN(c3cc(C(F)(F)F)cc(C(F)(F)F)c3)CC2)c1`, the Potency entry in experiment [1] and in experiment [2] was “inactive” in each case.
For `O=C(OCC#CCSc1nnc(-c2ccc3ccccc3c2)o1)c1ccsc1`, the Potency result in experiment [1] and in experiment [2] was “inactive” throughout.
With `O=C(Nc1ccc(-n2cncn2)c(C(F)(F)F)c1)Nc1nnc(-c2ccncc2)s1`, the Potency result in experiment [1] and in experiment [2] was “inactive” throughout.
`O=C1NS(=O)(=O)c2cc(Cl)ccc21`: the Potency result in experiment [1] and in experiment [2] was “inactive” throughout.
Take `Cc1cc(NS(=O)(=O)c2ccc(NC(=O)Cc3ccc(Cl)c(F)c3)cc2)no1`: the Potency entry in experiment [1] and in experiment [2] was “inactive” each time.
With `O=[S+]([O-])(Nc1ccccc1F)c1cccc(NC/C=C/c2ccccc2)c1`, the Potency entry in experiment [1] and in experiment [2] was “inactive” throughout.
For the molecule `Cc1ccc(NS(=O)(=O)c2cc3c(cc2NC(C)CO)NC(=O)CC3)cc1C` (stereo not given), the Potency entry in experiment [1] and in experiment [2] was “inactive” in each case.
Turning to `CCN(CC)CCCC(C)n1c(-c2ccccc2)nc2c(NC3CCCCC3)nc(C)nc21` (stereo not given), the Potency result in experiment [1] and in experiment [2] was “inactive” throughout.
For `Cc1ccc(OCCn2c(CCN(C)C(=O)C3CCCCC3)nc3ccccc32)cc1`, the Potency entry in experiment [1] and in experiment [2] was “inactive” each time.
Take `CCOc1ccc(C(=O)Oc2ccc(-c3nc4ccccc4[nH]3)cc2)cc1`: the Potency result in experiment [1] and in experiment [2] was “inactive” in each case.
Take `Cc1nc(CNc2ncnc3ccc(-c4ccoc4)cc23)cs1`: the Potency entry in experiment [1] and in experiment [2] was “inactive” each time.
On to `S=P(c1ccccc1)(c1ccccc1)c1nc(CCCc2ccccc2)n2ccccc12`, for which the Potency result in experiment [1] and in experiment [2] was “inactive” in each case.
As to `COc1ccc(S(=O)(=O)Nc2c(C)cc(C)cc2C)cc1`, the Potency entry in experiment [1] and in experiment [2] was “inactive” each time.
With `OC1C=C2C3CN(Cc4cc5c(cc43)OCO5)C2CC1O` (stereo not given), the Potency entry in experiment [1] and in experiment [2] was “inactive” each time.
Regarding `COc1ccc(OC)c(C2=Nn3c(nnc3-c3ccccc3O)SC2)c1`, the Potency entry in experiment [1] and in experiment [2] was “inactive” each time.
Take `C=C[C@@]12COC(=O)C(=C)C1[C@@H](O)[C@H](C(=C)C(=O)OC)[C@@H](OC(=O)C(=C)CO)C2` (stereo not given in full): the Potency entry in experiment [1] and in experiment [2] was “inactive” each time.
In the case of `O=C([C@H](Cc1ccc(O[S+](=O)([O-])c2cccc3cnccc23)cc1)N[S+](=O)([O-])c1cccnc1)N1CCN(c2ccccc2)CC1`, the Potency result in experiment [1] and in experiment [2] was “inactive” each time.
For `Cn1c2cc(CO)sc2c2cnn(Cc3ccccc3F)c(=O)c21`, the Potency result in experiment [1] and in experiment [2] was “inactive” throughout.
Regarding `COc1ccc(C2Nc3ccccc3C(=O)N2Cc2cccs2)cc1COc1c(C)cccc1C` (stereo not given), the Potency entry in experiment [1] and in experiment [2] was “inactive” each time.
Consider `CCCn1c(-c2ccc(F)cc2)nc2c(NCC(C)(C)CN(C)C)nc(C)nc21`, for which the Potency result in experiment [1] and in experiment [2] was “inactive” in each case.
`Cn1nnnc1Sc1ncnc2scc(-c3ccccc3[N+](=O)[O-])c12`: the Potency result in experiment [1] and in experiment [2] was “inactive” each time.
Turning to `c1csc(CNc2ncnc3ccc(-c4ccc5c(c4)OCO5)cc23)n1`, the Potency result in experiment [1] and in experiment [2] was “inactive” in each case.
As for `O=C(Nc1nc(-c2ccccc2)cs1)c1ccncc1NS(=O)(=O)c1ccc(-c2ccccc2)cc1`, the Potency result in experiment [1] and in experiment [2] was “inactive” each time.
In the case of `CNC(=O)c1ccc(-c2cnc3cnc(C(=O)N(C)c4ccc(Cl)cc4)cn23)cc1`, the Potency result in experiment [1] and in experiment [2] was “inactive” throughout.
Regarding `Cc1noc(C)c1C(=O)N1CCC2(CCCN(C(c3ccccc3)c3ccccc3)C2)CC1`, the Potency entry in experiment [1] and in experiment [2] was “inactive” each time.
Turning to `O=C(Cc1nnc(CNC(=O)c2ccccc2)s1)Nc1ccc(C(F)(F)F)cc1Cl`, the Potency result in experiment [1] and in experiment [2] was “inactive” each time.
`Cc1ccc(-c2csc3ncnc(Sc4nnnn4C)c23)cc1`: the Potency result in experiment [1] and in experiment [2] was “inactive” each time.
`Cc1cc2[nH]c3c(=O)n(Cc4ccccc4F)ncc3c2s1`: the Potency entry in experiment [1] and in experiment [2] was “inactive” throughout.
For `Cc1cc(N[S+](=O)([O-])c2ccc(NC(=O)Cc3cccc(Cl)c3Cl)cc2)no1`, the Potency result in experiment [1] and in experiment [2] was “inactive” in each case.
With `Cc1cn([C@H]2C[C@H](N[S+](=O)([O-])c3ccc4c(c3)OCCO4)[C@@H](CO)O2)c(=O)[nH]c1=O`, the Potency entry in experiment [1] and in experiment [2] was “inactive” each time.
For the molecule `NC(=O)c1c(NC(=O)c2ccncn2)sc2c1CCCC2`, the Potency result in experiment [1] and in experiment [2] was “inactive” each time.
For `Cc1ccc(-c2ccc(=O)n(CCN)n2)cc1`, the Potency entry in experiment [1] and in experiment [2] was “inactive” in each case.
For the molecule `Cc1cc2c(s1)c1cnn(Cc3ccc(C#N)cc3)c(=O)c1n2C`, the Potency entry in experiment [1] and in experiment [2] was “inactive” each time.
Regarding `O=S(=O)(c1cccc(Br)c1)N1CCN(S(=O)(=O)c2ccc3c(c2)OCCO3)CC1`, the Potency entry in experiment [1] and in experiment [2] was “inactive” in each case.
Turning to `O=C1CN(S(=O)(=O)c2ccc3c(c2)OCCO3)CCN1S(=O)(=O)c1c(F)cccc1F`, the Potency result in experiment [1] and in experiment [2] was “inactive” in each case.
As to `C/C=C/C=C/C=C/C(=O)O[C@@H]1C=C2COC(=O)[C@]2(O)[C@@]2(C)CCCC(C)(C)[C@H]12`, the Potency result in experiment [1] and in experiment [2] was “inactive” each time.
In the case of `O=C(CNC(=O)c1ccccc1)OC(C(=O)Nc1ccc2c(c1)OCO2)c1ccccc1` (stereo not given), the Potency result in experiment [1] and in experiment [2] was “inactive” in each case.
On to `O=S(=O)(NC1CCN(S(=O)(=O)c2c(F)cccc2F)CC1)c1ccc2c(c1)OCCO2`, for which the Potency entry in experiment [1] and in experiment [2] was “inactive” each time.
As to `Cn1c2cc(B(O)O)sc2c2cnn(Cc3ccccc3F)c(=O)c21`, the Potency entry in experiment [1] and in experiment [2] was “inactive” in each case.
As for `O=C(OCC#CCSc1nnc(-c2cc3ccccc3cc2O)o1)c1ccc(F)cc1`, the Potency entry in experiment [1] and in experiment [2] was “inactive” each time.
As to `COc1ccc(C2=Nn3c(nnc3-c3ccccc3O)SC2)cc1OC`, the Potency entry in experiment [1] and in experiment [2] was “inactive” throughout.
In the case of `O=C(NNc1nc2cc(F)ccc2n2cccc12)c1cnccn1`, the Potency result in experiment [1] and in experiment [2] was “inactive” each time.
For the molecule `Cc1ccc(NS(=O)(=O)c2cc3c(cc2N(C)C)NC(=O)CC3)cc1C`, the Potency entry in experiment [1] and in experiment [2] was “inactive” in each case.
`Cc1cccc(-c2[nH]c(Cc3cccc(C(N)=O)c3)nc2-c2ccc3nccnc3c2)n1`: the Potency entry in experiment [1] and in experiment [2] was “inactive” each time.
Consider `CC(=O)Nc1ccc(-c2nc3ccccc3s2)cc1`, for which the Potency result in experiment [1] and in experiment [2] was “inactive” each time.
For `O=S1(=O)N=C(Sc2cc(C(F)(F)F)cc(C(F)(F)F)c2)c2ccccc21`, the Potency result in experiment [1] and in experiment [2] was “inactive” throughout.
For `COc1ccc2cc3cc(C(=O)Nc4ccc(F)cc4)sc3nc2c1`, the Potency entry in experiment [1] and in experiment [2] was “inactive” throughout.
For the molecule `Cc1ccc(S(=O)(=O)Nc2ccc(C)cc2C(=O)Nc2nc(-c3ccccc3)cs2)cc1`, the Potency result in experiment [1] and in experiment [2] was “inactive” throughout.
As for `Cc1cccc(CNc2ccnc(-c3cc(C(F)(F)F)cc(C(F)(F)F)c3)n2)c1`, the Potency entry in experiment [1] and in experiment [2] was “inactive” in each case.
As for `Cn1nnnc1Sc1ncnc2scc(-c3ccc(Cl)cc3)c12`, the Potency result in experiment [1] and in experiment [2] was “inactive” in each case.
As for `Cc1ccc(S(=O)(=O)Nc2ccc(C(=O)Nc3nc(-c4ccccc4)cs3)c(Cl)c2)cc1`, the Potency result in experiment [1] and in experiment [2] was “inactive” each time.
For the molecule `Cc1cccc(Nc2nc(NCCO)nc(N3CCCC3)n2)c1`, the Potency result in experiment [1] and in experiment [2] was “inactive” in each case.
As to `C(=C\c1cccs1)/c1cccnc1`, the Potency result in experiment [1] and in experiment [2] was “inactive” in each case.
Regarding `Cc1ccc(OCCn2c(CCNC(=O)c3ccccc3C)nc3ccccc32)cc1`, the Potency entry in experiment [1] and in experiment [2] was “inactive” in each case.
Turning to `O=S(=O)(c1ccc2c(c1)OCCO2)N1CCN(S(=O)(=O)c2ccc3c(c2)OCCO3)CC1`, the Potency entry in experiment [1] and in experiment [2] was “inactive” in each case.
